Test results as given in PubChem BioAssay.
Values joined by “and” are separate entries in the source; they are usually repeats but may differ in a detail not shown here. Equal values may be shown once. For some assays here: Measured potencies and affinities stand elsewhere. Active and inactive are the calls of the source. Unless noted, how the calls were made is not given here.

Columns and labels:
[1] = antimalarial activity against Dd2 strain (AID 2302;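 active means growth inhibition above 50% at the single 2 µM test dose, taken to imply half-maximal potency below 2 µM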;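 further: 0% = DMSO untreated growth and 100% = chloroquine plus artemisinin killed control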); details: P. falciparum Dd2 in RBCs, LDH growth readout, 72 h; at 2 µM; active compounds read high
[2] = human hepatoma cell viability loss – ATP luminescence, cytotoxicity control for P. falciparum antimalarial project, primary screen (AID 2303;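 active means inhibition above 50%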;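 further: 0% = DMSO wells and 100% = digitonin-killed cells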); details: HepG2 viability, 24-48 h, at 10 µM, active compounds read high
[3] = molecular target: L-lactate dehydrogenase (Plasmodium falciparum (isolate CDC / Honduras)) (UniProt Q27743); assay: PfLDH activity inhibition – cell lysate, 3D7 strain, counter-screen for P. falciparum growth inhibition project (AID 2304);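 further: 0% = vehicle and 100% = reference inhibitor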; details: P. falciparum 3D7 crude extract, LDH APAD/NBT absorbance; at 2 µM; active compounds read high
[4] = inhibition of 3D7 malaria parasite growth – strain 3D7 (AID 2306);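 further: 0% = DMSO wells and 100% = chloroquine plus artemisinin control wells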; details: P. falciparum 3D7 erythrocytic growth, LDH absorbance, 72 h; at 2 µM; active compounds read high
[5] = molecular target: Calcium-dependent protein kinase 1 (Plasmodium falciparum (isolate 3D7)) (UniProt P62344); assay: PfCDPK1 kinase inhibitors, biochemical, TCAMS library (AID 1159585; cut-off not given, nearly all actives have IC50 up to about 0.98 µM;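 further: inhibitors leave more ATP so luminescence rises with inhibition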); details: recombinant PfCDPK1, Kinase-Glo ATP depletion luminescence
[6] = molecular target: Plasmodium falciparum protein kinase 6 (PK6, PF3D7_1337100) (UniProt Q8IDW1); assay: PfPK6 kinase inhibitors, biochemical, TCAMS library (AID 1159586); details: recombinant PfPK6, Kinase-Glo ATP depletion luminescence
[7] = molecular target: Protein kinase 7 (PK7), Plasmodium falciparum 3D7 (PF3D7_0213400) (UniProt Q7YTF7); assay: inhibition of Plasmodium PK7 catalytic activity – biochemical, TCAMS antimalarial set, Kinase-Glo luminescence (AID 1159587); details: recombinant PfPK7, Kinase-Glo ATP depletion luminescence
[8] = molecular target: Calcium-dependent protein kinase 4 (Plasmodium falciparum (isolate 3D7)) (UniProt Q8IBS5); assay: PfCDPK4 kinase inhibitors, biochemical, TCAMS library (AID 1159588; cut-off not given, nearly all actives have IC50 up to about 0.91 µM); details: recombinant PfCDPK4, Kinase-Glo ATP depletion luminescence
Sequence of Calcium-dependent protein kinase 4 (Plasmodium falciparum (isolate 3D7)) (Q8IBS5 whole entry, looked up): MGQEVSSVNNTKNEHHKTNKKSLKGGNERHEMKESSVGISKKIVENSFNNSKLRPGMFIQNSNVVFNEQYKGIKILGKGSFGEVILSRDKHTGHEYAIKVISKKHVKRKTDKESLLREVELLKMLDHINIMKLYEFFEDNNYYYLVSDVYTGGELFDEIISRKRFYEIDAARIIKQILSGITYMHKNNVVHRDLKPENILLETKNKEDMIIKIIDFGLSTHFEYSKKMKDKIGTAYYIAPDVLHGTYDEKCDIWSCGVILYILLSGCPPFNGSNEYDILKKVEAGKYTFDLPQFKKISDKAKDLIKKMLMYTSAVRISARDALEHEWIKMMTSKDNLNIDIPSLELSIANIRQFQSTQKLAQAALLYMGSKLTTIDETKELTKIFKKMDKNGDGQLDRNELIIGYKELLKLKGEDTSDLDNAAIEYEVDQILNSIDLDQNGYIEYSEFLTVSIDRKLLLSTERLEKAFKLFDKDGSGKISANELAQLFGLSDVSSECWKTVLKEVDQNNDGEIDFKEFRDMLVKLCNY

Sequence of Protein kinase 7 (PK7), Plasmodium falciparum 3D7 (PF3D7_0213400) (Q7YTF7 1-343): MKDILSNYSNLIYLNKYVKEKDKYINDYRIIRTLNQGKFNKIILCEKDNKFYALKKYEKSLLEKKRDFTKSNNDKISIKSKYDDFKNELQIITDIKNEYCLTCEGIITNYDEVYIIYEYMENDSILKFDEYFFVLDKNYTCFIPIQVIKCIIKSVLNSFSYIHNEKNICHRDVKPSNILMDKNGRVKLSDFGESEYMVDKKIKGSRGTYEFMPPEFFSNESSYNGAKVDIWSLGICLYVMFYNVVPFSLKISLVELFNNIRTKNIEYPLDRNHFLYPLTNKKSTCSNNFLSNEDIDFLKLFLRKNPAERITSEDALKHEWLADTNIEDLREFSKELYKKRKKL
Sequence of Plasmodium falciparum protein kinase 6 (PK6, PF3D7_1337100) (Q8IDW1 1-305): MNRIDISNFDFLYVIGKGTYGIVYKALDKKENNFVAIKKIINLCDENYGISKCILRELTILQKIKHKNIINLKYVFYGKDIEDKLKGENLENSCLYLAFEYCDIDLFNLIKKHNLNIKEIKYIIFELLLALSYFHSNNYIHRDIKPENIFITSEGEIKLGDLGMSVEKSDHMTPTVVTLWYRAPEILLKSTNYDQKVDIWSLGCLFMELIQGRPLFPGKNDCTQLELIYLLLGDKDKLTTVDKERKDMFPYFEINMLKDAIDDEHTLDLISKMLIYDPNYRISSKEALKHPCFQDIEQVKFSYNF
Sequence of L-lactate dehydrogenase (Plasmodium falciparum (isolate CDC / Honduras)) (Q27743 whole entry, looked up): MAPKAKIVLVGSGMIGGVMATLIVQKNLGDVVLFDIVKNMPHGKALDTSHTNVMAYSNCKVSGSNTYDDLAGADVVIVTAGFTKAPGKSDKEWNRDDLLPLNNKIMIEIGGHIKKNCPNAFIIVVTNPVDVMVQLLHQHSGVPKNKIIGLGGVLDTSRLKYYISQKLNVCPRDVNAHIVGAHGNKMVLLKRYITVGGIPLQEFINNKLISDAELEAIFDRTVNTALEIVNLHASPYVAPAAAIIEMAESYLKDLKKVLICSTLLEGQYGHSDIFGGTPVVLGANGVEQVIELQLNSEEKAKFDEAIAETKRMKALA
Sequence of Calcium-dependent protein kinase 1 (Plasmodium falciparum (isolate 3D7)) (P62344 whole entry, looked up): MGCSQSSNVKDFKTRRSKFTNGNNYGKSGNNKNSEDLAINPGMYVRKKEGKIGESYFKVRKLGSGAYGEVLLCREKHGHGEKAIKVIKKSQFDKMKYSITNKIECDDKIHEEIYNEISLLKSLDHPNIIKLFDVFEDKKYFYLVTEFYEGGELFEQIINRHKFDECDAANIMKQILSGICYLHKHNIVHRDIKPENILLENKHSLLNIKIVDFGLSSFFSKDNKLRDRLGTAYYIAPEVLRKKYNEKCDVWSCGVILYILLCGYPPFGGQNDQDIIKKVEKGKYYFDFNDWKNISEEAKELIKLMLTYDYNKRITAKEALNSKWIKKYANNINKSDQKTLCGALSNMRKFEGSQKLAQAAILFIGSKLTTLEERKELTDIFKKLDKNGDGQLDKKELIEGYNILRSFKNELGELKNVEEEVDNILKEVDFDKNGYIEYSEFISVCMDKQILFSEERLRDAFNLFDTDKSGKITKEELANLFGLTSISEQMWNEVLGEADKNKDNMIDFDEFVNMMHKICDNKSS

CC1(CCc2ccccc2)N=C(N)N=C(N)C1c1ccc(Cl)c(Cl)c1 (configuration not stated)
inactive: growth inhibition [1] 39% | inhibition [2] 19% | inhibition [3] -8% | outcome [5] | outcome [6] | outcome [7] | outcome [8]
active: growth inhibition [4] 98%

O=C(/C=C/c1ccc(Cl)c(Cl)c1)NCCCCCN1CCC(NC(=O)Nc2ccccc2Cl)CC1
inactive: growth inhibition [1] 23% | inhibition [3] 3% | outcome [5] | outcome [6] | outcome [7] | outcome [8]
active: inhibition [2] 56% | growth inhibition [4] 102%

COc1ccc(CNCc2ccc(F)cc2)cc1-c1ccc(OC)c(S(=O)(=O)NCCN2CCCC2)c1
active: growth inhibition [1] 88% | growth inhibition [4] 101%
inactive: inhibition [2] 24% | inhibition [3] 5% | outcome [5] | outcome [6] | outcome [7] | outcome [8]

Cc1nc(-c2ccc(-c3ccc(NC(=O)c4coc5ccc(N6C[C@@H](C)N[C@@H](C)C6)cc45)cc3)c(C)c2)no1
inactive: inhibition [2] 1% | inhibition [3] 1% | outcome [5] | outcome [6] | outcome [7] | outcome [8]
active: growth inhibition [1] 88% | growth inhibition [4] 101%

O=c1cc(NCCCNCc2ccc(Cl)c(Cl)c2)[nH]c2cc(Cl)ccc12
inactive: inhibition [2] 1% | inhibition [3] 1% | outcome [5] | outcome [6] | outcome [7] | outcome [8]
active: growth inhibition [1] 51% | growth inhibition [4] 95%

C[C@H](Cc1ccc(C[C@@H](C)NCC(O)c2cc(Cl)c(N)c(Cl)c2)cc1)NCC(O)c1cc(Cl)c(N)c(Cl)c1 (some centres not stated)
inactive: inhibition [2] 26% | inhibition [3] -3% | outcome [5] | outcome [6] | outcome [7] | outcome [8]
active: growth inhibition [1] 50% | growth inhibition [4] 98%

O=C(NCCCCN1CCCC2c3ccc(O)cc3CCC21)c1ccc(-c2ccccc2)cc1 (configuration not stated)
inactive: growth inhibition [1] 25% and 7% | inhibition [2] 32% and 26% | inhibition [3] -8% and 3% | outcome [5] | outcome [6] | outcome [7] | outcome [8]
active: growth inhibition [4] 96%

CC(C)Oc1ccc2c(c1)OC(c1ccccc1)(C(F)(F)F)NC2=O (configuration not stated)
active: growth inhibition [1] 98% | growth inhibition [4] 101%
inactive: inhibition [2] -6% | inhibition [3] -2% | outcome [5] | outcome [6] | outcome [7] | outcome [8]

COc1ccc(NC(=O)C2CCN(CCCCCNC(=O)/C=C/c3ccc(Cl)c(Cl)c3)CC2)cc1
active: growth inhibition [4] 98%
inactive: growth inhibition [1] -4% | inhibition [2] 26% | inhibition [3] 6% | outcome [5] | outcome [6] | outcome [7] | outcome [8]

CC(C)(C)C1CCc2nc(N)nc(N)c2C1 (configuration not stated)
inactive: growth inhibition [1] 38% | inhibition [3] 6% | outcome [5] | outcome [6] | outcome [7] | outcome [8]
active: inhibition [2] 69% | growth inhibition [4] 94%

CCc1cn2c3c(cc(C(=O)N[C@@H](Cc4cc(F)cc(F)c4)[C@H](O)CNC4CC4)cc13)N(C)S(=O)(=O)CC2
inactive: inhibition [2] 3% | inhibition [3] 0% | outcome [5] | outcome [6] | outcome [7] | outcome [8]
active: growth inhibition [1] 99% | growth inhibition [4] 100%

O=C(NCCCCN1CCC(c2ccc(OC(F)(F)F)cc2)CC1)c1ccc(NC(=O)c2ccc(Cl)cc2)cc1
active: growth inhibition [1] 98% | growth inhibition [4] 99%
inactive: inhibition [2] 24% | inhibition [3] -3% | outcome [5] | outcome [6] | outcome [7] | outcome [8]

CN1CCN(Cc2ccc(-c3cc4nccc(Nc5ccc(Oc6ccccc6)cc5)c4cc3Cl)o2)CC1
active: growth inhibition [1] 99% | growth inhibition [4] 100%
inactive: inhibition [2] 3% | inhibition [3] -5% | outcome [5] | outcome [6] | outcome [7] | outcome [8]

O=C(/C=C/c1ccc(Cl)c(Cl)c1)NCCCCCN1CCCN(C(=O)Nc2cccc(F)c2)CC1
active: growth inhibition [4] 97%
inactive: growth inhibition [1] 4% | inhibition [2] 20% | inhibition [3] -3% | outcome [5] | outcome [6] | outcome [7] | outcome [8]

Cc1ccc(NC(=O)NCCCCCN2CCC(c3c[nH]c4ccccc34)CC2)cc1I
inactive: growth inhibition [1] 5% | inhibition [3] 6% | outcome [5] | outcome [6] | outcome [7] | outcome [8]
active: inhibition [2] 96% | growth inhibition [4] 94%

COc1c(C2CCN(CCCCNC(=O)c3noc(-c4ccc(C#N)cc4)n3)CC2)ccc2c1CCCC2
inactive: growth inhibition [1] -2% | inhibition [2] 32% | inhibition [3] -1% | outcome [5] | outcome [6] | outcome [7] | outcome [8]
active: growth inhibition [4] 99%

CN(C)CCCOc1ccc(CCCCc2ccc(Cl)cc2C(=O)c2ccccc2)cc1
inactive: growth inhibition [1] 8% | inhibition [2] 8% | inhibition [3] -7% | outcome [5] | outcome [6] | outcome [7] | outcome [8]
active: growth inhibition [4] 92%

O=C(Nc1cccc(-c2cccc(-c3nc4ccccc4[nH]3)c2)c1)N[C@@H]1C[C@H]1c1ccccc1
inactive: growth inhibition [1] 22% and 27% | inhibition [2] 40% and 8% | inhibition [3] 2% and 1% | outcome [5] | outcome [6] | outcome [7] | outcome [8]
active: growth inhibition [4] 87% and 90%

CC(=O)N1N=C(c2ccc(Cl)cc2)Sc2c1nc(C1CCCCC1)n2C(C)=O
inactive: inhibition [2] 1% | inhibition [3] -1% | outcome [5] | outcome [6] | outcome [7] | outcome [8]
active: growth inhibition [1] 67% | growth inhibition [4] 103%

COc1ccc(NC(=O)C2c3ccccc3C(=O)N(CC(C)C)C2c2cccs2)cc1OC (configuration not stated)
inactive: inhibition [2] 6% | inhibition [3] 3% | outcome [5] | outcome [6] | outcome [7] | outcome [8]
active: growth inhibition [1] 98% | growth inhibition [4] 100%

CC(C)(C)c1ccc(CN2CCC(NC(=O)c3ccc(-c4ccccc4Cl)s3)CC2)cc1
inactive: growth inhibition [1] 29% | inhibition [2] 36% | inhibition [3] 4% | outcome [5] | outcome [6] | outcome [7] | outcome [8]
active: growth inhibition [4] 84%

O=C(NCCCCN1CC[C@@H]2c3cccc(O)c3CC[C@H]21)c1ccc(-c2ccccc2)cc1
active: growth inhibition [1] 50% | growth inhibition [4] 81%
inactive: inhibition [2] 23% | inhibition [3] 2% | outcome [5] | outcome [6] | outcome [7] | outcome [8]

C=C[C@H]1CN(CCCCCCC)CC[C@H]1CCN(C)c1ccnc2ccc(OC)cc12
inactive: inhibition [2] 22% | inhibition [3] -1% | outcome [5] | outcome [6] | outcome [7] | outcome [8]
active: growth inhibition [1] 93% | growth inhibition [4] 97%

COc1ccc(CNCc2ccccc2)cc1-c1ccc(S(=O)(=O)NCCN2CCCC2)cc1
active: growth inhibition [4] 96%
inactive: growth inhibition [1] 39% | inhibition [2] 38% | inhibition [3] -1% | outcome [5] | outcome [6] | outcome [7] | outcome [8]

O=C(c1ccc(Cl)cc1)N1CCOC(CCN2CCC(c3ccccc3)CC2)(c2ccc(Cl)c(Cl)c2)C1 (configuration not stated)
inactive: inhibition [2] 19% | inhibition [3] 3% | outcome [5] | outcome [6] | outcome [7] | outcome [8]
active: growth inhibition [1] 68% | growth inhibition [4] 98%

O=C(Nc1ccccc1O)c1ccc(Oc2cccc(C(=O)Nc3ccccc3O)c2)cc1
active: growth inhibition [1] 70% | growth inhibition [4] 97%
inactive: inhibition [2] 33% | inhibition [3] -1% | outcome [5] | outcome [6] | outcome [7] | outcome [8]

COc1ccc2nccc([C@@H](O)CN3CCC(NCc4ccc5c(c4)nnn5C(C)C)CC3)c2c1
inactive: growth inhibition [1] 40% | inhibition [2] 15% | inhibition [3] 0% | outcome [5] | outcome [6] | outcome [7] | outcome [8]
active: growth inhibition [4] 100%

CCC(CC(NCCCCNC(=O)c1ccc(NC(=O)c2ccc(Cl)cc2)cc1)c1ccccc1)c1ccccc1OC (configuration not stated)
inactive: inhibition [2] 23% and 10% | inhibition [3] -1% and 1% | outcome [5] | outcome [6] | outcome [7] | outcome [8]
active: growth inhibition [1] 76% and 56% | growth inhibition [4] 100% and 89%

COc1ccc(NC(=O)NC2CCN(CCCOc3ccnc4cc(Cl)ccc34)C2)cc1OC (configuration not stated)
inactive: growth inhibition [1] 16% | inhibition [2] 6% | inhibition [3] 1% | outcome [5] | outcome [6] | outcome [7] | outcome [8]
active: growth inhibition [4] 90%

CC(CNC(=O)c1cc2c(Cl)cc(Cl)cc2[nH]1)CNc1cc(=O)c2ccccc2[nH]1 (configuration not stated)
active: growth inhibition [4] 97%
inactive: growth inhibition [1] 11% | inhibition [2] 11% | inhibition [3] 5% | outcome [5] | outcome [6] | outcome [7] | outcome [8]

CCCCCCNc1c2ccccc2nc2ccccc12
active: growth inhibition [4] 97%
inactive: growth inhibition [1] 32% | inhibition [2] 24% | inhibition [3] -3% | outcome [5] | outcome [6] | outcome [7] | outcome [8]

N#Cc1ccc2c(c1)CN(CCC1CCC(NC(=O)/C=C/c3c[nH]c4ccccc34)CC1)CC2 (configuration not stated)
active: growth inhibition [4] 92% and 97%
inactive: growth inhibition [1] 24% and 27% | inhibition [2] 10% and 20% | inhibition [3] -3% and -9% | outcome [5] | outcome [6] | outcome [7] | outcome [8]

c1ccc(Oc2cccc(Nc3ccnc4ccccc34)c2)cc1
active: growth inhibition [4] 95%
inactive: growth inhibition [1] 14% | inhibition [2] 48% | inhibition [3] 6% | outcome [5] | outcome [6] | outcome [7] | outcome [8]

COc1cccc(NC(=O)c2ccc(NCCCN3CC(C)CC(C)C3)c([N+](=O)[O-])c2)c1 (configuration not stated)
active: growth inhibition [1] 68% | growth inhibition [4] 100%
inactive: inhibition [2] 14% | inhibition [3] -4% | outcome [5] | outcome [6] | outcome [7] | outcome [8]
